Compound activity from PubChem.
HT1080 IDH1KD tx = HT-1080 IDH1 knockdown cell toxicity (counter line). Potency, µM (highest dose often 46.1 µM), without a hit: at the highest dose activity, negative = toxicity, actives largely listed as cytotoxic. 360,000 compounds, 2% hits. HT-1080 IDH1 knockdown viability, ATP luminescence, 48 h;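 note: potency is the fitted concentration of half-maximal effect; 0% = DMSO wells and -100% = cell-free medium wells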
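Using the IDH1-knockdown HT-1080 line run in the same batch and compound series as the NT line, viability after 48 h at 37 °C was determined by CellTiter-Glo luminescence and expressed as % activity.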
IL1B secr inh = inhibitors of inflammasome signaling (IL-1 beta secretion); THP-1 LPS/ATP IL-1B secretion, AlphaLISA, 16 h; active compounds read low; activity change, % at 57.5 µM; 360,000 compounds, 4.7% hits; AID 743279; in the data active = activity change below about -50%; inconclusive = mostly about -30% to -49%
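Secreted IL-1B measured by AlphaLISA bead assay after 16 h compound exposure of THP-1 cells; compounds (final up to 57.5 uM) added 1 h before LPS (250 ng/mL) and ATP (1.25 mM) stimulation; lower signal means less secretion.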
HT1080NT lethal = kills 2HG-producing HT-1080-NT fibrosarcoma cells; HT-1080-NT fibrosarcoma viability, CellTiter-Glo ATP luminescence, 48 h; AID 686970; 360,000 compounds, 1.6% hits; Potency, µM (highest dose often 46.1 µM), for the others: top-dose activity, negative = less viability, actives largely listed as cytotoxic;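 note: NT is the 2HG producing partner of a matched IDH1 knockdown line; potency is the fitted concentration of half-maximal effect; 0% = DMSO-treated cells and -100% = media-only wells without cells; nearly all actives have a fitted effect of over 55% in size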
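Viability by CellTiter-Glo luminescence after 48 h compound exposure at 37C of HT-1080-NT cells (750/well, RPMI, 5% FBS). % activity scaled between DMSO wells and medium-only wells, then curve-fitted and categorized by curve class.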
TDP1 cell noCPT = qHTS for Inhibitors of human tyrosyl-DNA phosphodiesterase 1 (TDP1): qHTS in cells in absence of CPT. DT40 Tdp1-/- hTDP1 cells, no CPT, ATP luminescence, 48 h. Potency, µM (titrated, usually from 46.2 µM), inactives show at the top dose activity change, negative = growth inhibition, most hits filed as inhibitors. 420,000 compounds, 15% hits; note: potency is the fitted concentration of half-maximal effect; nearly all actives have a fitted effect of over 55% in size
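Camptothecin absent (DMSO only). Human TDP1-complemented DT40 knockout cells, 400 cells/well, 37 °C for minimum 48 hr; ATP measured via CellTiter-Glo, 30 min dark incubation, luminescence.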
TDP1 cell CPT = growth inhibition of DT40 Tdp1-/-;hTDP1 cells with camptothecin (screen for TDP1 inhibitors); Potency, µM (titrated, usually from 46.2 µM), without a hit: at the highest dose activity change, negative = growth inhibition, actives largely listed as inhibitors; chicken DT40 Tdp1-/-;hTDP1 cells + 20 nM CPT, ATP luminescence, 48 h; 420,000 compounds, 12% hits; note: potency is the fitted concentration of half-maximal effect; nearly all actives have a fitted effect of over 55% in size
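Chicken DT40 Tdp1-/- cells stably complemented with human TDP1 were seeded at 400 cells/well in medium containing 20 nM camptothecin, exposed to pin-transferred compounds, and grown at 37 °C for at least 48 hr. Viability was read as ATP luminescence.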
The depositor's hits bear a star; ? = inconclusive; / = no result shown; [ ] = another dose, or the depositor's remark. Hits are enriched below; roughly 19% of the tested compounds scored in any of these assays. Unless noted, calls come from the whole dose curve; as a rule, active = well fitted curve in the direction sought with a large enough effect; inconclusive = small, poorly fitted or top-dose-only effect, or another doubt; inactive = no such curve, though single readings can be large; an effect the other way counts as inactive or inconclusive. Unless noted, % is set by controls: 0 for no effect and ±100 for the full control effect.

SMILES | HT1080 IDH1KD tx | IL1B secr inh | HT1080NT lethal | TDP1 cell noCPT | TDP1 cell CPT
Cc1nccn1Cc1ccccc1 | / | -17 | / | -2% | 9%
CC(C)CSC1=NSC2=NC(=O)/C(=C\c3cccs3)C(=N)N12 | -14% | -73* | -1% | 21µM* | ?
C[C@H](CO)N1C[C@H](C)[C@H](CN(C)Cc2ccc(Oc3ccccc3)cc2)Oc2cc(Br)ccc2S1(=O)=O | ? | -25 | ? | ? | ?
Cc1ccc(NNC(=O)c2ccc(Cl)cc2)nn1 | 0% | -5 | 3% | -10% | 5%
O=C(c1cc2ccccc2o1)N(C1CC1)C1(C(=O)Nc2ccccc2)CCCC1 | -19% | 3 | -20% | ? | ?
CN(Cc1ccccn1)Cc1cn(Cc2ccccc2)nc1-c1ccc2c(c1)OCO2 | 0% | ? | -13% | 23µM* | -27%
CCC(C)NC(=O)CCCN1C(=O)CCn2nc(-c3cccn3C)cc21 (configuration not stated) | / | / | / | 0% | -11%
CCCCN1C(=O)C(CC(=O)NCc2cccc3ccccc23)CC(C(=O)N2CCCCCC2)=C1C (configuration not stated) | -5% | -55* | 0% | ? | ?
COc1cc([C@@H]2c3cc4c(cc3[C@@H](O[C@@H]3O[C@@H]5CO[C@@H](C)O[C@H]5[C@H](O)[C@H]3O)[C@H]3COC(=O)[C@H]23)OCO4)cc(OC)c1O | ? | 37 | -13% | 0.16µM* | 0.16µM*
O=C(NCC(c1ccccc1)c1ccccc1)c1nn(-c2ccccc2Cl)nc1CO | / | / | / | 23µM* | ?
C=CC[C@@H](CC(=O)N(CCO)Cc1ccccc1)C(=O)N[C@H](COC(=O)[C@@H](CC=C)CC(=O)OC(C)(C)C)Cc1c[nH]c2ccccc12 | -25% | -56* | -26% | 23µM* | 18µM*
N#Cc1ccc(-c2csc(NNC(=O)c3ccccc3)n2)cc1 | 10µM* | -2 | -4% | ? | ?
O=C(O)c1cc2n(n1)C(C(F)(F)F)CC(c1ccco1)N2 (configuration not stated) | 7% | 17 | 8% | 1% | 6%
Cc1ccccc1NC(=O)C1CCN(C(=O)c2ccc(F)cc2)CC1 | / | / | / | -1% | -4%
Cc1ccc(CN(C(=O)COc2cc(C)c(Cl)c(C)c2)c2ccccn2)o1 | / | / | / | 18µM* | ?
CCOc1ccc(NC(=S)N(CCCN2CCCC2)Cc2cccn2Cc2ccc(Cl)cc2)cc1 | -16% | -23 | ? | ? | 15µM*
CC(C)C(=O)Nc1nc2c(ncn2C2CC(O)C(CO)O2)c(=O)[nH]1 (configuration not stated) | 0% | -11 | 18% | ? | -28%
Cc1onc(-c2ccccc2)c1C(=O)NCCN1Cc2ccccc2OC(c2ccsc2)C1 (configuration not stated) | / | / | / | 15µM* | -1%[9.04 µM]
C(=NN1CCCCCC1)c1ccc2c(c1)OCO2 | 9% | -16 | 2% | -9% | 5%
Cc1cc(Br)cn2c(Cc3cccc(Cl)c3)c(-c3ccco3)nc12 | ? | -2 | ? | 21µM* | ?
CS(=O)(=O)N1CCCC(C(=O)N2CCN(c3cccc(Cl)c3)CC2)C1 (configuration not stated) | -3% | -1 | -10% | ? | 21µM*
NC(=O)CC[C@H](NC(=O)c1ccc(F)cc1)C(=O)OCC(=O)Nc1ccc(N2CCOCC2)cc1 | 22% | 0 | 1% | -26% | -11%
CCOC(=O)CC(=O)CSc1nc2c(cc1C#N)CCCCC2 | 3% | 44 | -2% | -3% | 3%
COCCCNC(=O)CCN1N=C(c2ccccc2)CCC1=O | 12% | 0 | 12% | 12% | -2%
O=C(Cn1cc(SCc2ccc(Cl)cc2)c2ccccc21)N1CCOCC1 | -25% | 0 | -7% | 21µM* | ?
SMILES | HT1080 IDH1KD tx | IL1B secr inh | HT1080NT lethal | TDP1 cell noCPT | TDP1 cell CPT
O=C(/C=C/c1cccs1)c1ccco1 | -6% | -13 | -4% | ? | -15%
C/C(=N/NC(=S)Nc1cccc(C)c1)c1cccc([N+](=O)[O-])c1 | 1% | -21 | -4% | 13µM* | 12µM*
Cc1cc(NC(=O)NC(=O)c2ccccc2NC(=O)C(C)N)ccc1Oc1ncc(Br)cn1 (configuration not stated) | 0.092µM* | -1 | ? | 0.58µM* | 0.65µM*
O=C1C=C(O)c2ccccc2C1=O | / | / | / | -2%[9.04 µM] | ?
CN(C)N1C(=O)CC(NNC(=O)c2ccncc2)C1=O (configuration not stated) | 21% | -21 | 24% | -20% | -12%
COc1cc(OC)cc(N(C(=O)C2COc3ccccc3O2)C(C(=O)NC2CCCCC2)c2ccc(O)cc2)c1 (configuration not stated) | -27% | -60* | -17% | ? | ?
NN=C1c2ccccc2C(=O)C1C(=O)C(c1ccccc1)c1ccccc1 (configuration not stated) | -1% | -2 | -4% | -10% | 3%
CCC(=O)N1CCN(c2ccc(Cl)cc2NC(=O)c2ccc(N3CCCC3)c([N+](=O)[O-])c2)CC1 | 7% | -51* | 6%[9.24 µM] | ? | ?
CC1CCN(C(=O)COC(=O)c2ccc(Cl)nc2)CC1 | -6% | 8 | 0% | 0% | -2%
COc1ccc(OC)c(N2C(=NC(=O)C3CCCCC3)SC3CS(=O)(=O)CC32)c1 (configuration not stated) | 16% | -21 | 14% | 21% | -12%
CC(c1ccco1)N(C(=O)c1ccccc1NS(=O)(=O)c1ccc(Cl)c([N+](=O)[O-])c1)c1ccccn1 (configuration not stated) | 1% | -86* | -6% | ? | ?
O=C(CCC(=O)N1CCSc2ccccc21)NCc1ccccc1 | 4% | -12 | -1% | -9% | ?
Cc1ccc(OCC(O)Cn2c(N3CCCCC3)nc3c2c(=O)[nH]c(=O)n3C)cc1C (configuration not stated) | 6% | 0 | 1% | ? | ?
Cc1c(C(=O)N2CCN(c3ccc([N+](=O)[O-])cc3)CC2)oc2ccccc12 | -1% | -18 | 3% | 16µM* | ?
CCOC(=O)c1cc(C)n(-c2ccc(OC)c(OC)c2)c1C | -13% | 7 | -5% | 18µM* | ?
CCC(O)CNC(=O)c1cnn(-c2ncc3c(n2)-c2ccc(OC)cc2CC3)c1C1CC1 (configuration not stated) | / | / | / | -24% | -1%
O=c1c2c3c(sc2n(CCN2CCCCC2)c(=O)n1Cc1ccco1)CCCCC3 | ? | -20 | ? | 18µM* | 13µM*
Cc1cccc(NC(=O)c2nc[nH]c2C(=O)N2CCN(C(=O)OC(C)(C)C)CC2)c1 | 10% | -2 | 2% | ? | 21µM*
